Laboratory results: PubChem BioAssay
Active and inactive are the calls of the source.

What was measured:
Albumin (Bos taurus) = Albumin (Bos taurus) (UniProt P02769); assay: compounds binding labelled BSA control protein – biochemical, small-molecule microarray, Alexa647 label, 635/667 nm fluorescence, artefact control for SMM control protein annotation, profiling panel (AID 1118); details: BSA-A647 binding, fluorescence 635 nm, higher = more signal;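 further: score merges 667 nm emission intensity and signal-to-noise per printed compound spot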
[1] = probe aXIP binding to arrayed compounds – biochemical, NeuroSMM set, 635/667 nm fluorescence, primary screen (AID 1119); details: small-molecule microarray, higher = more signal, called active from +8 up or from −8 down;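 further: probe is the protein aXip251-270 applied at 1 µg/mL to compound-printed slides; binding of probe to printed compounds measured as 667 nm fluorescence plus signal to noise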
[2] = probe aNOTCH3 binding on compound microarray – biochemical, small-molecule microarray, 635/667 nm fluorescence, primary screen (AID 1120); details: higher = more signal;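 further: probe is a biotin-tagged antibody raised against NOTCH3 rather than NOTCH3 protein; score merges spot fluorescence near 667 nm with spot signal to noise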
[3] = probe aNOTCH2 binding on compound microarray – biochemical, small-molecule microarray, 635/667 nm fluorescence, primary screen (AID 1121); details: higher = more signal;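 further: score merges feature fluorescence read at 667 nm with its signal to noise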
[4] = target: Carbonic anhydrase 2 (Homo sapiens) (UniProt P00918); assay: compounds binding carbonic anhydrase 2 – biochemical, small-molecule microarray, Alexa647-labelled CAII, profiling panel (AID 1122); details: CAII-A647 binding fluorescence, higher = more signal
[5] = COS7 lysate on small-molecule microarray, probe aHis, 635 nm (AID 1123); details: COS7 cell lysate, fluorescence, higher = more signal;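 further: z-score combines 667nm fluorescence intensity with signal-to-noise per printed compound spot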
[6] = probe aLAP1 signal on lysate-treated microarray – cell lysate, small-molecule microarray, COS7 lysate, primary screen (AID 1124); details: probe aLAP1, fluorescence, higher = more signal;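 further: lysate comes from COS7 cells expressing LAP1 and is applied at 0.3 µg/mL; score merges spot fluorescence near 667 nm with signal-to-noise over triplicate slides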
Sam68 (KHDRBS1) = assay: compounds binding KHDRBS1 protein – biochemical, small-molecule microarray, 635 nm fluorescence, primary screen (AID 1125); details: higher = more signal;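 further: score merges 667 nm channel intensity with signal to noise over triplicate slides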
[7] = test system: Chordin-like protein 2 (CHRDL2); assay: compounds binding chordin-like 2 – biochemical, small-molecule microarray, 635 nm fluorescence, primary screen (AID 1126); details: fluorescence 635 nm, higher = more signal;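 further: printed compound slides probed with Chrdl2 protein at 4 µg/mL for 1 h at 4 C; score merges 667 nm emission intensity with signal to noise over three replicate slides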
[8] = target: Concanavalin-A (Canavalia ensiformis) (UniProt P02866); assay: compounds binding concanavalin A lectin – biochemical, small-molecule microarray, Alexa647 label, 635 nm, artefact control for SMM control protein annotation, primary screen (AID 1127); details: ConA-A647 binding fluorescence, higher = more signal;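 further: z combines 667 nm emission intensity with signal-to-noise across three replicate slides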
[9] = compounds binding Alexa647 anti-His antibody – biochemical, small-molecule microarray, 635 nm fluorescence, artefact control for SMM control protein annotation, primary screen (AID 1128); details: higher = more signal;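 further: score merges feature fluorescence with signal-to-noise for each printed compound spot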
[10] = test system: Human papillomavirus type 1a E7 protein (residues 1-88); assay: HPV1a E7 small-molecule binders, primary screen, biochemical, small-molecule microarray, residues 1-88, 635 nm (AID 1129); details: small-molecule microarray binding, fluorescence 635 nm; higher = more signal
[11] = target: Focal adhesion kinase 1 (Homo sapiens) (UniProt Q05397); assay: PTK2 protein binding on printed compound slides – biochemical, small-molecule microarray, 635/667 nm fluorescence, BSA, DTT, primary screen (AID 1130); details: 635 nm fluorescence, higher = more signal;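 further: composite of spot emission at 667 nm and signal to noise over triplicate slides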
[12] = test system: Fibrinogen (Alexa647-labelled); assay: Alexa647-fibrinogen binding to printed small molecules – biochemical, small-molecule microarray, 635/667 nm fluorescence, artefact control for SMM control-protein annotation, profiling panel (AID 1131); details: fibrinogen-A647 binding fluorescence, higher = more signal;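 further: z-score merges 667 nm fluorescence with per-spot signal-to-noise over triplicate slides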
[13] = target: Follistatin (Homo sapiens) (UniProt P19883); assay: FST protein binding to printed compounds – biochemical, small-molecule microarray, 635/667 nm fluorescence, primary screen (AID 1132); details: 635 nm fluorescence, higher = more signal
[14] = target: Fibroblast growth factor 2 (Homo sapiens) (UniProt P09038); assay: basic fibroblast growth factor binding to printed compounds – biochemical, small-molecule microarray, 635/667 nm fluorescence, primary screen (AID 1133); details: FGF2, fluorescence 635/667, higher = more signal
[15] = JC-1 mitochondrial potential readout, lung cancer cells – cell-based, A549, JC-1 fluorescence, basal, 24 h, 100 nL, profiling panel (AID 1138); details: higher = more signal;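 further: A549 lung adenocarcinoma cells under basal conditions with no added stimulus; test concentration not given here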
Lefty1 = Lefty1 protein binding to printed compounds – biochemical, small-molecule microarray, 635/667 nm fluorescence, primary screen (AID 1139); details: fluorescence 635/667, higher = more signal
[16] = test system: wheat germ agglutinin (Triticum aestivum), Alexa647-labelled; assay: Alexa647-WGA lectin binding to printed small molecules – biochemical, small-molecule microarray, 635/667 nm fluorescence, artefact control for SMM control-protein annotation, profiling panel (AID 1140); details: WGA-A647 binding, 635 nm fluorescence, higher = more signal;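 further: score merges 667 nm feature emission with signal to noise over triplicate slides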
[17] = target: Luciferin 4-monooxygenase (Photinus pyralis) (UniProt P08659); assay: inhibition of purified Photinus pyralis luciferase – biochemical, luminescence, purified enzyme, 2006 set, primary screen (AID 1141); details: purified firefly luciferase, SteadyGlo luminescence, 30 min; higher = more signal, called active from +8 up or from −8 down;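 further: cell-free assay with purified firefly luciferase at 100 ng per well in PBS; test concentration not given here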
Sequence of Luciferin 4-monooxygenase (Photinus pyralis) (P08659 whole entry, looked up): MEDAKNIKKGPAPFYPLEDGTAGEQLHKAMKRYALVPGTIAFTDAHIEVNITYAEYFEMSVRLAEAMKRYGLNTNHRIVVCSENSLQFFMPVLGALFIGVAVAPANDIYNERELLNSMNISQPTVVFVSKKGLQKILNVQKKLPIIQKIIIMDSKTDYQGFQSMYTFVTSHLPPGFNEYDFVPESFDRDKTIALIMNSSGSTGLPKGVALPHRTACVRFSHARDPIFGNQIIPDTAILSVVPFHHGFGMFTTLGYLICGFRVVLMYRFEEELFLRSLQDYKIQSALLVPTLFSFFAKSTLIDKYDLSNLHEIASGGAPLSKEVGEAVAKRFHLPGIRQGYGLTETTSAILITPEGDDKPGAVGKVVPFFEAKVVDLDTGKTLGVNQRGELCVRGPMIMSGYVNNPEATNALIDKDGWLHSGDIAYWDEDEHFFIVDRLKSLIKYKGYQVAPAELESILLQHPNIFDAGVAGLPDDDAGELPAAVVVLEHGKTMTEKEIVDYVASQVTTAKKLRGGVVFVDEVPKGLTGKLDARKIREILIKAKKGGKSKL

Sequence of Focal adhesion kinase 1 (Homo sapiens) (Q05397 whole entry, looked up): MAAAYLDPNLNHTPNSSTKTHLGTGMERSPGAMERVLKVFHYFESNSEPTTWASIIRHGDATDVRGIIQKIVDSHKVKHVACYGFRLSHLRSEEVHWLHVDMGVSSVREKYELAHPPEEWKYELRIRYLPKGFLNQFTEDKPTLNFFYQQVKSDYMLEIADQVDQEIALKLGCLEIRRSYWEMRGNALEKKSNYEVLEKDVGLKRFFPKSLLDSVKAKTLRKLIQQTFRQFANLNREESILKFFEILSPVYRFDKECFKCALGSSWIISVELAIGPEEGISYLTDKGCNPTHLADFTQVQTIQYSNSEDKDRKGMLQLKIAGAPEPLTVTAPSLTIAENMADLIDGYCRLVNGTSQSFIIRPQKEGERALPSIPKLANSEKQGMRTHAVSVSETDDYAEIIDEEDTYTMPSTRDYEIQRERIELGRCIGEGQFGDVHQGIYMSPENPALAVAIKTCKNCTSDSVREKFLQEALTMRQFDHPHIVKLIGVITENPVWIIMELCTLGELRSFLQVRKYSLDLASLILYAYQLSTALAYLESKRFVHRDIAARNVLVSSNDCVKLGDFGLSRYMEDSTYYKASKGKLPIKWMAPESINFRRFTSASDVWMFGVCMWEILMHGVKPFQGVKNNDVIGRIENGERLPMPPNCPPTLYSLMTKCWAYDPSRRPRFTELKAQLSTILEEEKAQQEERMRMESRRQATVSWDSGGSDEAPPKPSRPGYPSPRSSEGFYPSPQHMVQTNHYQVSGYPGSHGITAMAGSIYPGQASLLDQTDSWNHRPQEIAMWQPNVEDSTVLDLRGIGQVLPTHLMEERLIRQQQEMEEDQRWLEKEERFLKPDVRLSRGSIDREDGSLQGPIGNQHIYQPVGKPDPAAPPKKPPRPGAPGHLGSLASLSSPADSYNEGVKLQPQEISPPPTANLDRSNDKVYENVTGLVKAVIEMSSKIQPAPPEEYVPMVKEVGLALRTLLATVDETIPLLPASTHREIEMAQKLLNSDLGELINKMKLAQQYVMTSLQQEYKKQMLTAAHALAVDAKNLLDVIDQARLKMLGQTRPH
Sequence of Albumin (Bos taurus) (P02769 whole entry, looked up): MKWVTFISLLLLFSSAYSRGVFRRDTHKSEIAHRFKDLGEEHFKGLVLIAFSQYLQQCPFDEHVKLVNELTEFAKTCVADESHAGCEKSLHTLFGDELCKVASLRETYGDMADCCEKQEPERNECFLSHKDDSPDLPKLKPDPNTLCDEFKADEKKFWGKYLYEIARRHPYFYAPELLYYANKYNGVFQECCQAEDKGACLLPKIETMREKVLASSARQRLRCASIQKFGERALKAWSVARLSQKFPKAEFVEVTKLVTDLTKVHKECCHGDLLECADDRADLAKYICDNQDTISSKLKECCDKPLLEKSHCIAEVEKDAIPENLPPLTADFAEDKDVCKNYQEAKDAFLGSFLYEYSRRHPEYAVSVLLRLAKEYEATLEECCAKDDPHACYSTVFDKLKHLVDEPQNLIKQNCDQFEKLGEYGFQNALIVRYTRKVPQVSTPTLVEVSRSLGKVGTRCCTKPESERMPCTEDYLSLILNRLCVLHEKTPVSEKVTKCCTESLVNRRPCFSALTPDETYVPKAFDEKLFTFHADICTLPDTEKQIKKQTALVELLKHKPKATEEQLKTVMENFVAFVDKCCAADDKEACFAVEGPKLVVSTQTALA
Sequence of Fibroblast growth factor 2 (Homo sapiens) (P09038 whole entry, looked up): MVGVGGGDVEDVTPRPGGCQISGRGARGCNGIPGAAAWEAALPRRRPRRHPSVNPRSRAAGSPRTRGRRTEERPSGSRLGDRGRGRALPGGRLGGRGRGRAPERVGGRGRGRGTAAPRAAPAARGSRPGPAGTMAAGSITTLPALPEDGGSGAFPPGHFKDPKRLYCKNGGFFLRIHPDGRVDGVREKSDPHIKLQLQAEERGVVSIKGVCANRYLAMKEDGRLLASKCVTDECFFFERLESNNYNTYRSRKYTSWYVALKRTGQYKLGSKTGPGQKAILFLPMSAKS
Sequence of Concanavalin-A (Canavalia ensiformis) (P02866 whole entry, looked up): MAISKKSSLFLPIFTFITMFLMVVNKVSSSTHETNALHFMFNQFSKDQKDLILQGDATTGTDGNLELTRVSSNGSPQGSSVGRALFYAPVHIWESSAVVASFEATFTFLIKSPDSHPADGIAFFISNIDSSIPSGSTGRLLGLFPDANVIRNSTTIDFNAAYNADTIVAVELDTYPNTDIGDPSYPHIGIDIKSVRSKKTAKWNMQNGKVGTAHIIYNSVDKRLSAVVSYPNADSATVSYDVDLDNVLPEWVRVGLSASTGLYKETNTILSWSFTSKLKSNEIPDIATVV
Sequence of Follistatin (Homo sapiens) (P19883 whole entry, looked up): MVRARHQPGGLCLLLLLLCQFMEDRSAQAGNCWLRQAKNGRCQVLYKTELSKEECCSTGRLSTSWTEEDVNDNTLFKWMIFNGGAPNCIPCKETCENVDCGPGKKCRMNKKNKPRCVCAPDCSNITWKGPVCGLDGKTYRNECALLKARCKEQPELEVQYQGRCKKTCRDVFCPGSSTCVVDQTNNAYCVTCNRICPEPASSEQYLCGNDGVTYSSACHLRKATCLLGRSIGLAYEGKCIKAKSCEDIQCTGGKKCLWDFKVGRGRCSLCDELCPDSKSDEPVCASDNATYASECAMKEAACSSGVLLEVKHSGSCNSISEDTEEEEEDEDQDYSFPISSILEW

| Compound | composite z-score (Albumin (Bos taurus)) | composite Z-score [1] | composite z-score [2] | composite z-score [3] | composite z-score [4] | composite z-score [5] | composite z-score [6] | composite z-score (Sam68 (KHDRBS1)) | composite z-score [7] | composite z-score [8] | composite z-score [9] | composite z-score [10] | composite z-score [11] | composite z-score [12] | composite z-score [13] | composite z-score [14] | z-score [15] | composite z-score (Lefty1) | composite z-score [16] | z-score [17] |
| --- | --- | --- | --- | --- | --- | --- | --- | --- | --- | --- | --- | --- | --- | --- | --- | --- | --- | --- | --- | --- |
| C[C@]12C(=O)N(CCO)[C@@H]3C(=O)N(c4ccc(Cl)cc4)CC=CC31O[C@@H]1/C=C\CCCOC(=O)C12 (stereo not given in full) | 0.575 | 0.0414 (inactive) | -0.183 | -0.0798 | 0.883 | -0.485 | -0.0785 | -0.0284 | -1.62 | -0.263 | -0.415 | -0.639 | -0.422 | -0.333 | -0.178 | -0.711 | -0.574 | -0.185 | -0.839 | -0.0708 (inactive) |
| C=CCNC(=O)[C@@H]1[C@H]2C(=O)O[C@H](c3ccccc3)[C@H](c3ccccc3)N2[C@H](c2ccc(OCCO)cc2)[C@@]12C(=O)N(C(=O)OCCOC)c1ccccc12 | 0.258 | 1.01 (inactive) | -0.0362 | -0.0432 | 0.589 | 2.37 | 0.67 | 1.29 | 0.389 | 1.03 | 1.25 | 1.19 | 0.986 | 0.61 | 1.29 | 1.26 | 1.11 | 0.581 | 0.539 | 0.36 (inactive) |
| CCCCCCCCCCC(O)C1C=CC2C(=O)N(C)C(=O)C2N1Nc1ccccc1 (stereo not given) | 0.0703 | 0.636 (inactive) | -0.0975 | -0.271 | -0.0594 | 0.907 | 0.478 | -1.52 | -1.84 | -0.834 | -0.901 | -0.339 | 0.365 | -0.624 | -1.68 | -1.84 | 0.172 | -1.75 | -0.848 | -0.319 (inactive) |
| CCCCN1CC=CC23O[C@@H]4/C=C\CCC(C)OC(=O)C4[C@H]2C(=O)N(CCO)[C@@H]3C1=O (stereo not given in full) | 0.197 | 2.55 (inactive) | -0.0745 | -0.101 | 0.97 | 2.47 | 1.49 | 0.852 | -0.789 | -0.833 | 3.24 | -0.424 | 0.548 | -1.18 | -0.531 | -1.49 | -0.145 | 0.0422 | -0.169 | 1.1 (inactive) |
| CN1C(=O)C2C(C1=O)C1C=C(CCCO)C2C(C2CC2)N1C (stereo not given) | 0.913 | 0.178 (inactive) | -0.16 | -0.149 | 0.839 | 0.746 | -0.67 | -0.293 | -0.338 | -1.39 | -0.194 | -0.404 | 0.813 | -1.04 | -0.39 | 0.628 | 0.772 | -0.991 | 0.0425 | -0.224 (inactive) |
